PI5P4K alpha inh – qHTS for Inhibitors of phosphatidylinositol 5-phosphate 4-kinase (PI5P4K); 330,000 tested, 1.2% active; max response, %; AID 652105, 2013; PI5P4Kalpha enzyme, ADP-Glo luminescence, 60 min; stronger effect = lower value; Phosphatidylinositol 5-phosphate 4-kinase type-2 alpha (Homo sapiens), P48426; active = max response of -50% or lower; inconclusive = between -30% and -50%; inactive = -30% or higher; note: value at the top dose of about 77 µM; % is set by controls: 0 for no effect and ±100 for the full control effect
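ADP-Glo luminescence end-point read after a 60 min room-temperature kinase reaction of PI5P4Kalpha plus substrate, initiated with ATP at 5 microM final. Buffer: 0.038 M HEPES pH 7.4, EGTA, 0.1% CHAPS, 5% DMSO.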
PI4K2A block – qHTS for small molecular inhibitors of PI4K2A; Phosphatidylinositol 4-kinase type 2-alpha (Homo sapiens), Q9BTU6; purified PI4K2A, ADP-Glo luminescence, 1 h; stronger effect = lower value; activity change, negative = inhibition, % at 76.9 µM; 420,000 tested, 0.13% active; AID 1346378, 2018; in the data active = activity change below about -50%; inconclusive = mostly about -30% to -49%;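 note: -100% = wells without enzyme as full effect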
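Compounds are screened against recombinant PI4K2A using PI as substrate and ATP, the latter dispensed at 300 microM. Reactions run one hour at ambient temperature before ADP-Glo detection; full inhibition defined by wells lacking enzyme.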
Pol eta inh – qHTS for Inhibitors of Polymerase Eta; 390,000 tested, 1.2% active; AID 588591, 2011; Potency, µM (series often up to 114 µM), inactives show at the top dose activity change, negative = inhibition, hits mostly inhibitors; recombinant Pol eta, fluorescent DNA replication assay; DNA polymerase eta (Homo sapiens), Q9Y253; note: potency is the fitted concentration of half-maximal effect; % is set by controls: 0 for no effect and ±100 for the full control effect
Target sequence (Q9Y253 whole entry, looked up): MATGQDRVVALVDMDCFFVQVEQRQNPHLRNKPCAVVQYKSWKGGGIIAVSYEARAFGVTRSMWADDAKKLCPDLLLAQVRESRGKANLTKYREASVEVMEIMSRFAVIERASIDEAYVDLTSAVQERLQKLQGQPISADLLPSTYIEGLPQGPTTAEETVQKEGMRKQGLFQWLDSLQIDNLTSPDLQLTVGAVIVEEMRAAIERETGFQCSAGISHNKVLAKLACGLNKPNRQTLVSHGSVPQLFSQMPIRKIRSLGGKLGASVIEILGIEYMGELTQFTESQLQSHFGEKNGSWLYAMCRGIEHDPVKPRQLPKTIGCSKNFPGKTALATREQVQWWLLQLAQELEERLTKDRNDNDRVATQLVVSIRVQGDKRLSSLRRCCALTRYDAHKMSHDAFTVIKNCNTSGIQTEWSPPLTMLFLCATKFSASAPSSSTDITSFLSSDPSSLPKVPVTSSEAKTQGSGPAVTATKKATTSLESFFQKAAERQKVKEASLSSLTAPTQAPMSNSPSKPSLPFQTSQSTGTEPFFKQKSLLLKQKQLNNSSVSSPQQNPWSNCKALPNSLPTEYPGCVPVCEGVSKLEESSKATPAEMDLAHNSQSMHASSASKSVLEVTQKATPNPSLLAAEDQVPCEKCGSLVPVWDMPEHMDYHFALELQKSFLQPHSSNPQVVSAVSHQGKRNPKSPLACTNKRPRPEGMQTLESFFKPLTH
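Fluorescent replication assay: 50 nM final substrate added after a 15 min room-temperature compound preincubation with 10 nM enzyme. Signal taken at 0 min and again at 10 min.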
POLI inh – qHTS for Inhibitors of Polymerase Iota; Pol iota fluorescent replication assay, 10 min; Potency, µM (highest dose often 115 µM), without a hit: at the highest dose activity, negative = inhibition, actives largely listed as inhibitors; 390,000 tested, 1% active; AID 588590, 2011; note: potency is the fitted concentration of half-maximal effect
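Fluorescent replication assay read twice, at 0 min and 10 min after adding 50 nM (final) substrate. Enzyme (10 nM) and compounds were first incubated 15 min at room temperature; enzyme-free buffer wells were negative controls.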
Pol kappa inh – qHTS for Inhibitors of Polymerase Kappa; DNA polymerase kappa (Homo sapiens), Q9UBT6; purified Pol kappa, fluorescent DNA synthesis assay, 10 min; Potency, µM (highest dose often 107 µM), inactives show at the top dose activity, negative = inhibition, hits mostly inhibitors; 400,000 tested, 0.53% active; AID 588579, 2011; note: potency is the fitted concentration of half-maximal effect; % is set by controls: 0 for no effect and ±100 for the full control effect
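First, compounds were pin-transferred onto 10 nM Pol kappa. After 15 min at room temperature, substrate was added to 50 nM final. Fluorescence was then measured kinetically at 0 and 10 min.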
POLB inh – qHTS Assay for Inhibitors of DNA Polymerase Beta; P06746; Pol beta primer extension/strand displacement, fluorescence kinetic; Potency, µM (titrated, usually from 114 µM), inactives show at the highest dose activity change, negative = inhibition, most hits filed as inhibitors; 340,000 tested, 1.3% active; AID 485314, 2010; note: potency is the fitted concentration of half-maximal effect; % is set by controls: 0 for no effect and ±100 for the full control effect
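Pol beta (10 nM) and compounds were preincubated 15 min at room temperature, then 50 nM substrate (final) started primer extension/strand displacement. Reads were taken at 0 and 10 min; concentration-response data were fitted to a four-parameter Hill equation.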
Numbers without * were called inactive; u = inconclusive; x = no result given; ! = a repeat was not active; [ ] = dose if it differs, or a comment. Compounds with a hit are over-represented: about 2.8% of the library has one in this group of screens. Unless noted, calls come from the whole dose curve; as a rule, active = well fitted inhibition curve with a large enough effect; inconclusive = small, poorly fitted or top-dose-only effect, or another doubt; inactive = no such curve, though single readings can be large or run the other way.

SMILES	PI5P4K alpha inh	PI4K2A block	Pol eta inh	POLI inh	Pol kappa inh	POLB inh
Cc1cccn2c(=O)c3cc(S(=O)(=O)c4ccccc4)c(=N)n(Cc4ccco4)c3nc12	-1.4	1.7	-1.0%	4.0%	-29.5%	8.91µM*
COCCOc1cc(N2C(=O)CSCC2=O)c(Cl)cc1Cl	x	8.7	-2.5%	89.1µM*	-2.5%	12.6%
Cc1c(NS(=O)(=O)c2cccc(C(=O)O)c2)c(=O)n(-c2ccccc2)n1C	-0.4	7.2	-9.0%	50.1µM*!	-1.3%	73.4%
Cc1cccc(N2CCN(C(=O)CCS(=O)(=O)c3ccc(Br)cc3)CC2C)c1 (stereo not drawn)	-19.5	-3.2	u	44.7µM*	89.1µM*	25.1µM*
COc1ccc(C)cc1NC(=O)c1cc(S(=O)(=O)N2CCC(C)CC2)ccc1F	x	-6.4	-7.2%	u	-2.8%[60.1 µM]	0.5%
COC(=O)Cc1[nH]n(-c2nc3ccccc3s2)c(=O)c1C(C)=O	-21.0	-53.0*	-10.4%	u	-11.4%	-9.4%
CCc1cc2cc3c(cc2nc1SCC(=O)Nc1nccs1)OCO3	x	-2.2	8.3%	70.8µM*	-1.6%	0.4%
CC1(S(=O)(=O)O)CC(=O)c2ccccc2C1=O (stereo not drawn)	-1.5	-3.5	u	6.31µM*	-16.4%	u
CCN(CCCNC(=O)c1cc(Nc2ccc(OC)cc2OC)nc2ccccc12)c1cccc(C)c1	x	-0.2	-17.0%	11.8%	-20.8%	-1.6%
COc1cccc(/C=C/C(=O)OCC(=O)NCCC2=CCCCC2)c1	-64.7*	-2.0	4.2%	4.9%	-27.1%	5.3%
CC1CCCN(C(=O)CSc2c3c(nc4cc(Cl)ccc24)CCCC3)C1 (stereo not drawn)	x	0.8	-10.3%	-3.0%	-16.4%	1.2%
CCOC(=O)c1cnc(NCc2ccc(OC)cc2OC)c2ccccc12	x	-2.6	-17.2%	89.1µM*	-14.5%[60.1 µM]	5.7%
Cc1ccc(NC(=O)c2cc(N3C(=O)CCC3=O)ccc2N2CCOCC2)cc1	4.5	0.4	-17.5%	116.7%	6.6%	-28.5%
Cc1occc1C(=O)N/N=C/c1ccc(-c2ccccc2)cc1	-23.8	-77.9*	-5.6%	42.3%	2.3%	14.7%
O=C1/C(=C/c2ccco2)Cc2ccccc21	-3.9	-13.7	-4.3%	u	u	u
CCOc1ccc(OCCN2C(=O)c3ccccc3C2=O)cc1	-2.2	-3.8	-14.7%	u	6.1%	-24.6%
CCCCCCCCCC[n+]1ccc(/C=C/c2c(C)[nH]c3ccccc23)cc1	x	x	x	-8.4%	-23.3%	x
O=C(CSc1nnc(-c2ccc(S(=O)(=O)N3CCCC3)cc2)o1)NCc1ccco1	x	-13.2	u	89.1µM*	u	25.1µM*
COc1ccc(-n2nnnc2C2CCN(S(=O)(=O)c3cccc(Cl)c3C)CC2)cc1	x	-0.3	-9.1%	29.1%	-5.2%	4.3%
N#Cc1c(N)n(C2OC(CO)C(O)C2O)c2ncnc(N)c12 (stereo not drawn)	u	-61.7*	-16.7%	50.2%	-11.0%	x
CCCc1nnc(NC(=O)Cc2coc3ccc(C)cc23)s1	x	-3.0	-3.4%	1.8%	-13.8%	-2.5%
CCn1c(O)c(/C=C2\C=Nc3ccccc32)sc1=Nc1ccccc1	x	9.6	1.1%	22.1%	-4.4%	-16.8%
CCCCn1c(O)c(/C=C/C=C/C=Nc2ccccc2)sc1=S	u	-5.6	-27.9%	1.0%	u	u
c1coc(-c2ccnc(-n3cccc3)n2)c1	-4.7	2.5	-8.5%	1.9%	-3.6%	24.7%
COc1c(N2CCN[C@H](C)C2)c(F)cc2c(=O)c(C(=O)O)cn(C3CC3)c12	0.5	0.0	-3.0%	-20.5%	-5.8%	u
SMILES	PI5P4K alpha inh	PI4K2A block	Pol eta inh	POLI inh	Pol kappa inh	POLB inh
CCN1CCCC1CN (stereo not drawn)	x	0.0	x	x	x	x
Cc1oc(-c2ccc(C(=O)Nc3ccc(F)cc3)cc2)nc1COc1ccccc1	x	-0.6	-3.6%	11.3%	-8.1%	14.4%
Cc1c(NS(=O)(=O)c2cccc(C(=O)NCc3ccco3)c2)c(=O)n(-c2ccccc2)n1C	-15.6	-10.2	u	35.5µM*	-36.1%	x
O=C(NNC(=O)c1ccc2ccccc2c1)Nc1ccc(F)cc1	0.1	-1.2	-15.2%	u	-3.5%	44.7µM*
COc1ccc(NC(=O)N2CCC(N(C)CCC(C)C)CC2)cc1OC	x	-1.5	x	x	x	x
C#CCN1C(=O)C(O)(CC(=O)/C=C/c2ccco2)c2ccccc21 (stereo not drawn)	-26.1	-7.6	u	35.5µM*	u	u
CCNC(=S)N=Nc1c(O)[nH]c2ccc([N+](=O)[O-])cc12	u	0.4	-2.5%	106.5%	u	u
COc1cccc(/C=C/C(=O)OCC(=O)NCc2ccco2)c1	-53.2*	-10.0	u	u	u	44.7µM*
CCc1cc2cc(C(=O)Nc3ccc(F)cc3)sc2s1	-4.3	-17.4	u	u	-5.0%	56.2µM*
Cn1cc(S(=O)(=O)N2CCCC2)cc1C(=O)Nc1ccc(C(F)(F)F)cc1	x	1.1	-19.9%	u	-17.5%	25.1µM*
CCOC(=O)c1cccc(NC(=O)CN(C)S(=O)(=O)c2ccc(Cl)s2)c1	x	-5.6	x	x	x	x
O=C(NC1CCCC1)c1ccc(COc2ccccc2)o1	x	-1.8	x	x	x	x
O=C(O)COc1ccc(Br)cc1/C=N/O	-5.8	51.0	11.2µM*	u	-27.0%	25.1µM*
S=c1[nH]nc(-c2cc(-c3ccccc3)n[nH]2)n1/N=C/c1cccc2ccccc12	x	111.9	x	x	x	x
COc1ccc(-n2[nH]c(C)cc2=O)cc1	7.7	u	-11.1%	1.12µM*	-1.0%	8.6%
Cc1ccc(CNC(=O)Cn2c(=O)cc(-c3ccccc3)c3c(C)nn(C)c32)cc1	x	-3.2	-25.2%	-12.2%	-7.3%	-0.8%
O=C(O)CSc1ncnc2sc3c(c12)CCCC3	-58.4*	-7.9	-2.9%	43.1%	-0.7%	-6.1%
Cc1cc(C)c(/C=C/c2onc(C)c2S(=O)(=O)N2CCC(C(=O)NCC(C)c3ccccc3)CC2)c(C)c1 (stereo not drawn)	x	-2.0	-20.8%	6.1%	-15.7%[60.1 µM]	3.7%
Cc1c(N=Nc2ccc(O)cc2)c(=O)n(-c2ccccc2)n1C	2.7	0.1	-9.9%	137.8%	-1.8%	2.6%
Cc1oc(-c2ccc3c(c2)OCCO3)cc1C(=O)O	-28.0	-74.6*	-15.7%	23.7%	-6.6%	-19.7%
COc1ccc(C(=O)Nc2sc3c(c2C#N)CCN(C(C)=O)C3)cc1	0.4	-4.3	-0.6%	26.9%	-2.7%	6.6%
COC(=O)c1cccc(NC(=O)/C(=C\c2ccco2)NC(=O)c2ccco2)c1	-20.8	-6.6	-8.2%	x	x	x
